The structures appear in SMILES notation. Among all 220,000 compounds or so, about 3,300 (1.5%) were called active. The list comes from a sample in which actives are over-represented; it also holds similar structures and randomly drawn compounds. A number with no mark means an inactive call.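 How the source made its calls: active means compounds that cut the protein-peptide binding signal by more than 50% relative to plate controls in a single-dose test; inactive means the rest.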

Induced myeloid leukemia cell differentiation protein Mcl-1 (Homo sapiens), sequence (Q07820 whole entry, looked up): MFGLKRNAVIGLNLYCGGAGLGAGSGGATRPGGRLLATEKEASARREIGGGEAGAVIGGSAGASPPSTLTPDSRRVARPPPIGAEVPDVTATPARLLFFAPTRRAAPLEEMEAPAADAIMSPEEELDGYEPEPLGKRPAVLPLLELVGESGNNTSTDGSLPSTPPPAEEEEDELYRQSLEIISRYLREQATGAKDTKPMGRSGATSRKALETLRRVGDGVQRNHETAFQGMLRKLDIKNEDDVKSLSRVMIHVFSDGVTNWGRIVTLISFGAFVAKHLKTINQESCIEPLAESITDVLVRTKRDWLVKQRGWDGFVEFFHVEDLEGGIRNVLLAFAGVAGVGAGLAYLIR

The experiment concerns the target Induced myeloid leukemia cell differentiation protein Mcl-1 (Homo sapiens) (UniProt Q07820). Description: disruptors of Mcl-1 and Noxa BH3 peptide – biochemical, TR-FRET, 1536-well, primary screen (AID 1022).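 Further: His-tagged Mcl-1 with rhodamine Noxa BH3 peptide and terbium anti-His antibody; 0% = Mcl-1 plus Noxa peptide wells and 100% = peptide-only wells.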 The conditions noted are these: TR-FRET Mcl-1/Noxa peptide binding, 2 h; at 21.7 µM; active compounds read high. On the technique in general: Time-resolved FRET reads energy transfer from a long-lived donor to a nearby acceptor.
As usually defined, the inhibition is the change of the read-out against control, counted positive when it falls. On to `CCCCCCCCCCCCn1ccc(=N)cc1`, for which the inhibition was 2.41%.

For `CN(C)CC1CCCCC1=O` (stereo not given), the inhibition is 21.8%.

Turning to `CSc1ccc(C(=O)C2CCCN(Cc3ccn[nH]3)C2)cc1` (stereo not given), the inhibition was 16.2%.

For the molecule `COc1cccc(N2C(=O)NC(=O)/C(=C\c3ccc([N+](=O)[O-])s3)C2=O)c1`, the inhibition is 59.7% (active).

Turning to `O=c1[nH]c(=O)n(CCc2ccccc2)c(O)c1/C=N/N1CCOCC1`, the inhibition was 6.09%.

As for `Cc1cc(/C=C2/C(=O)NC(=O)N(Cc3ccco3)C2=O)c(C)n1-c1ccc(C(=O)O)cc1`, the inhibition is 27.4%.

For `COc1cccc(CN2CCCC(C(=O)c3ccccc3SC)C2)c1O` (stereo not given), the inhibition is 16.2%.

Consider `CCCCC(=O)N/N=C/c1c(O)n(-c2ccccc2)c(=O)[nH]c1=O`, for which the inhibition was -147%.

As to `O=C1NC(=O)N(CCc2ccc(F)cc2)C(=O)/C1=C/C=C/c1ccccc1`, the inhibition is 6.31%.

For `Cc1c(C(=O)O)cccc1-n1c(C)cc(/C=C2\C(=O)NC(=O)N(c3ccc4c(c3)OCO4)C2=O)c1C`, the inhibition is 14.7%.

With `CCOc1cccc(=NC2CCCCC2)c2c(C)[nH]c(C)c12`, the inhibition was 23.3%.

For the molecule `c1cc2c(cc1[C@H]1OC[C@H]3[C@@H]1CO[C@@H]3c1ccc3c(c1)OCO3)OCO2`, the inhibition is 1.72%.

On to `O=C1NC(=O)N(Cc2ccco2)C(=O)/C1=C\c1cccn1CCOc1ccccc1`, for which the inhibition was 3.37%.

`O=C1NC(=O)N(c2ccc(F)cc2)C(=O)/C1=C/c1ccc2c(c1)CCCN2Cc1ccccc1`: the inhibition was 67.7% (active).

Regarding `CNC(=O)O/N=C(\N)Cc1csc2ccccc12`, the inhibition was -19.1%.

Turning to `Cc1ccc(-n2c(O)c(C=NCC3CCCO3)c(=O)[nH]c2=O)c(C)c1` (stereo not given), the inhibition was -16.8%.

As to `O=C1NC(=O)N(c2ccccc2)C(=O)/C1=C/c1ccc([N+](=O)[O-])s1`, the inhibition is 45.5%.

`O=C(O)CCn1cc(C=C2C(=O)NC(=S)NC2=O)c(-c2cccc(Br)c2)n1`: the inhibition is 93.9% (active).

As to `O=C1NC(=O)N(Cc2ccco2)C(=O)/C1=C\c1ccc(-c2ccc(F)cc2)o1`, the inhibition was 69.5% (active).

`Cc1cccc(N2C(=O)NC(=O)/C(=C\c3cnn(-c4ccccc4)c3)C2=O)c1`: the inhibition is 29.4%.
